Values joined by “and” are separate entries in the source; they are usually repeats but may differ in a detail not shown here. Equal entries are not always repeated. Results filed as inconclusive are left out. Active and inactive are the calls of the source. The call rests on the fitted dose curve; in most records, active means well fitted inhibition curve with a large enough effect; inconclusive means small, poorly fitted or top-dose-only effect, or another doubt; inactive means no such curve, though single readings can be large or run the other way.
Molecular target: Neuropeptide S receptor (Homo sapiens) (UniProt Q6W5P4)
Sequence (Q6W5P4 whole entry, looked up): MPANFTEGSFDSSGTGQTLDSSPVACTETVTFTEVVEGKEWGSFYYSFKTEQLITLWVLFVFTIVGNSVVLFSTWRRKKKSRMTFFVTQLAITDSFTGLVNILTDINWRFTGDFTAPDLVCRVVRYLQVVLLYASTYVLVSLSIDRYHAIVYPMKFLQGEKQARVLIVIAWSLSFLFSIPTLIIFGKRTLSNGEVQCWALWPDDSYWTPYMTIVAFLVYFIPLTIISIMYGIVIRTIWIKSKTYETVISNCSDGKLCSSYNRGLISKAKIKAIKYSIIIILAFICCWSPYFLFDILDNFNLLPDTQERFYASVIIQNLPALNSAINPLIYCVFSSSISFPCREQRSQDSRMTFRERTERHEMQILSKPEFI
Assay: Confirmation Concentration-Response Assay for Antagonists of the Neuropeptide S Receptor: Robust Characterization of Calcium Signal Transduction

SMILES	Potency
COc1cccc(C2c3c(ncn(-c4ccc(-c5ccccc5)cc4)c3=N)Oc3ccc4ccccc4c32)c1 (centres undefined)	inactive
N=c1c2c(ccn1CCCc1ccccc1)Oc1ccc3ccccc3c1C2c1ccccc1 (centres undefined)	3.48 µM (active)
COc1ccc(C2c3c(nc(C)[nH]c3=O)Oc3ccc4ccccc4c32)cc1OC (centres undefined)	inactive
COc1ccc(C2c3c(nc(Cc4ccccc4)[nH]c3=O)Oc3ccc4ccccc4c32)cc1OC (centres undefined)	inactive
N=c1c2c(ccn1CCCCc1ccccc1)Oc1ccc3ccccc3c1C2c1ccccc1 (centres undefined)	inactive
COc1cccc(C2c3c(ncn(-c4ccccc4Br)c3=N)Oc3ccc4ccccc4c32)c1 (centres undefined)	2.76 µM (active)
COc1ccc(C2c3c(nc(CCCc4ccccc4)[nH]c3=O)Oc3ccc4ccccc4c32)cc1OC (centres undefined)	inactive
O=C(Cc1ccccc1)Nc1ncnc2c1C(c1ccccc1)c1c(ccc3ccccc13)O2 (centres undefined)	1.1 µM (active)
COc1cccc(C2c3c(ncn(-c4ccccc4C)c3=N)Oc3ccc4ccccc4c32)c1 (centres undefined)	5.52 µM (active)
CC(C)(C)OC(=O)Nc1ncnc2c1C(c1ccccc1)c1c(ccc3ccccc13)O2 (centres undefined)	inactive
N=c1c2c(ccn1Cc1ccccc1)Oc1ccc3ccccc3c1C2c1ccccc1 (centres undefined)	3.91 µM (active)
COc1ccc(C2c3c(ncn(Cc4ccccc4)c3=N)Oc3ccc4ccccc4c32)cc1OC (centres undefined)	0.619 µM (active)
COc1cccc(C2c3c(ncn(-c4ccccc4)c3=N)Oc3ccc4ccccc4c32)c1 (centres undefined)	1.55 µM (active) and 139 nM (active)
COc1cccc(C2c3c(ncn(-c4ccc(F)cc4)c3=N)Oc3ccc4ccccc4c32)c1 (centres undefined)	2.2 µM (active)
COc1ccc(C2c3c(n(CCCc4ccccc4)cnc3=N)Oc3ccc4ccccc4c32)cc1OC (centres undefined)	4.92 µM (active)
COc1cccc(C2c3c(ncn(-c4cccc(OC)c4)c3=N)Oc3ccc4ccccc4c32)c1 (centres undefined)	0.391 µM (active)
N=c1c2c(ccn1-c1ccccc1)Oc1ccc3ccccc3c1C2c1ccccc1 (centres undefined)	0.22 µM (active)
N=c1c2c(ncn1-c1ccccc1)Oc1ccc3ccccc3c1C2c1ccc2c(c1)CCO2 (centres undefined)	0.124 µM (active)
COc1cccc(C2c3c(ncn(-c4ccc(C(C)(C)C)cc4)c3=N)Oc3ccc4ccccc4c32)c1 (centres undefined)	1.24 µM (active)
CCOC(=O)c1ccc(-n2cnc3c(c2=N)C(c2cccc(OC)c2)c2c(ccc4ccccc24)O3)cc1 (centres undefined)	2.46 µM (active)
COc1ccc(C2C3=C(N=CN(CCN4CCOCC4)C3N)Oc3ccccc32)cc1OC (centres undefined)	inactive
CCOC(=O)CCC(=O)Nc1ncnc2c1C(c1ccccc1)c1c(ccc3ccccc13)O2 (centres undefined)	1.24 µM (active)
COc1cccc(C2c3c(ncn(Cc4cccs4)c3=N)Oc3ccc4ccccc4c32)c1 (centres undefined)	3.1 µM (active)
CCOC(=O)CC(=O)Nc1ncnc2c1C(c1ccccc1)c1c(ccc3ccccc13)O2 (centres undefined)	0.552 µM (active)
O=C(CCc1ccccc1)Nc1ncnc2c1C(c1ccccc1)c1c(ccc3ccccc13)O2 (centres undefined)	1.96 µM (active)
COc1ccc(C2c3ccc(OCc4ccccc4)cc3Oc3ncn(CCN4CCOCC4)c(=N)c32)cc1OC (centres undefined)	11 µM (active)
COc1cccc(C2c3c(ncn(-c4ccccn4)c3=N)Oc3ccc4ccccc4c32)c1 (centres undefined)	4.92 µM (active)
COc1cccc(C2c3c(ncn(CCN4CCOCC4)c3=N)Oc3ccc4ccccc4c32)c1 (centres undefined)	1.74 µM (active)
CCC(C)(CCN1CCOCC1)N(Cc1cc2ccccc2n(C)c1=O)C(=O)C1CCCCC1 (centres undefined)	0.00135 µM (active)
